# Among all 69,000 compounds or so, about 1,000 (1.4%) showed an effect of 50% or more. The sample as a whole holds a higher share of strong results than the screen did.
# Test system: Leishmania donovani
# Experiment: Leishmania intramacrophage assay
# Assay type: functional, organism-based
# Parameters: scale not given: in the data most compounds retested in dose-response had high values
structure (smiles),measurement,setting,value
Cc1cccc(CN2CCc3ncnc(N4CCOCC4)c3CC2)n1.O=C(O)C(F)(F)F,Percent Effect,"30 µM, 30.03 µM",-4.013%
CC(C)c1nc(C(=O)N2C[C@H]3CC[C@@H]2CN(C2CCOCC2)C3)cs1,Percent Effect,"30.3 µM, […]",12.76%
Cc1ccccc1C(CNc1ncnc2c1CCNCC2)N(C)C (stereo unspecified),Percent Effect,"30.3 µM, […]",-7.029%
COCCc1noc(C2CCN(S(=O)(=O)c3cccs3)CC2)n1,Percent Effect,"30.3 µM, […]",57.18%
CSCCC1c2nc[nH]c2CCN1Cc1cc(Cl)ccc1O (stereo unspecified),Percent Effect,"30 µM, 30.03 µM",8.861%
Cc1nn(C)cc1-c1cc(C(F)(F)F)nc(NC2CCN(C)CC2)n1,Percent Effect,"30.3 µM, […]",7.809%
Cc1cccc(NC(=O)CNC(=O)c2ccccc2F)c1,Percent Effect,"30.3 µM, […]",-11.93%
COC(=O)CCc1c(C)nn(-c2nc(C)cc(=O)[nH]2)c1C,Percent Effect,"30 µM, 30.03 µM",-18.05%
CCOCCC(=O)NC(Cc1ccc(C)cc1)c1ccccn1 (stereo unspecified),Percent Effect,"30.3 µM, […]",16.59%
Cn1cc(CN2CCC[C@]3(C[C@@H](Oc4ncccc4F)CO3)C2)cn1.O=C(O)C(F)(F)F.O=C(O)C(F)(F)F,Percent Effect,"30.3 µM, […]",62.31%
Cc1cc(N2CCN(C(=O)[C@@H]3C[C@@H]4C=C[C@H]3C4)CC2)nc2ccccc12,Percent Effect,"30.3 µM, […]",19.09%
Cc1ncccc1Oc1cncc(C2CCCN2Cc2cncn2C)n1 (stereo unspecified),Percent Effect,"30.3 µM, […]",19.44%
c1cncc(-c2noc(CNc3ncnc4c3CCNCC4)n2)c1,Percent Effect,"30.3 µM, […]",35.11%
CC(C)CN(Cc1ccsc1)C(=O)CCCn1cncn1,Percent Effect,"30.3 µM, […]",40.23%
Cc1ccnc(N2CCC(NCCOc3ccccc3)CC2)n1,Percent Effect,"30.3 µM, […]",18.71%
Nc1cc(N2CCCC(COc3ccc(F)cc3)C2)nc(N)n1 (stereo unspecified),Percent Effect,"30.3 µM, […]",-15.02%
Cc1nc(CN2CCCC2c2[nH]ncc2C(=O)N(C)C)cs1 (stereo unspecified),Percent Effect,"30.3 µM, […]",17.56%
Nc1nc(CCCNC(=O)c2ccc(C3CCCNC3)cc2)cs1 (stereo unspecified),Percent Effect,"30.3 µM, […]",19.48%
OCc1c(Cl)ncn1-c1ccccc1,Percent Effect,"30.3 µM, […]",61.75%
C[C@H]1C[C@H]2CN(C(=O)c3cccc4c3OCCO4)CC[C@H]2O1,Percent Effect,"30.3 µM, […]",-11.14%
CC(=O)Nc1nc(CNc2ccccc2CCC(F)(F)F)cs1,Percent Effect,"30.3 µM, […]",-4.538%
Cc1noc2ncc(S(=O)(=O)Nc3cc(CC(C)(C)C)[nH]n3)cc12,Percent Effect,"30.3 µM, […]",32.33%
CO[C@H]1[C@@H]2CC[C@H]1CN(c1nc(C)nc3ccsc13)C2,Percent Effect,"30.3 µM, […]",34.92%
O=C(c1ccc(F)c(F)c1)N1CCC[C@]2(C[C@@H](OCC3CC3)CO2)C1,Percent Effect,"30.3 µM, […]",53.63%
c1cncc(-c2noc(CCNc3ncnc4c3CCNCC4)n2)c1,Percent Effect,"30.3 µM, […]",24.85%
O=C(c1cccnc1)N1CCC2(CNS(=O)(=O)c3cnccc3O2)C1 (stereo unspecified),Percent Effect,"30.3 µM, […]",9.418%
Cl.NCC(=O)N1CCC(c2ccnc(Nc3cc(C(F)(F)F)ccn3)n2)C1 (stereo unspecified),Percent Effect,"30.3 µM, […]",77.96%
CN(C(=O)c1ccc(OCC(F)F)nc1)c1ccc2c(c1)CCO2,Percent Effect,"30.3 µM, […]",3.527%
CSc1nc2cc(C)n(CC(=O)N3CCCC3)c2c(=O)n1CC(C)C,Percent Effect,"30.3 µM, […]",6.672%
CCc1nc2c(NCC3COc4c(cccc4OC)C3)ncnc2o1 (stereo unspecified),Percent Effect,"30.3 µM, […]",45.88%
CC(CNc1cncc(-n2cccn2)n1)N(C)c1ccccc1 (stereo unspecified),Percent Effect,"30 µM, 30.03 µM",31.44%
c1ccc(Cn2cc(CNc3ncnc4c3CCNCC4)cn2)cc1,Percent Effect,"30.3 µM, […]",13.57%
Cc1nc(C2CCN(C(=O)c3cc(C4CC4)[nH]n3)CC2)no1,Percent Effect,"30.3 µM, […]",23.74%
CNS(=O)(=O)c1ccc(CNC(=O)N(CC(C)C)C(C)C)cc1,Percent Effect,"30.3 µM, […]",-6.25%
O=C(CO)N1CCC(c2ccnc(Nc3cc(C(F)(F)F)ccn3)n2)C1 (stereo unspecified),Percent Effect,"30.3 µM, […]",30.85%
COC(=O)NCC(=O)N(C)CC1Cc2ccccc2CN1C (stereo unspecified),Percent Effect,"30.3 µM, […]",52.66%
CCC(C)Oc1ccc(CNCCNS(C)(=O)=O)cc1Cl (stereo unspecified),Percent Effect,"30.3 µM, […]",32.76%
CCn1ccnc1CN(C)c1nc(-c2ccc(Cl)cc2)nc2c1CNC2,Percent Effect,"30.3 µM, […]",20.89%
C1Cc2nc(CCNc3nc(C4CC4)nc4c3CCNCC4)sc2C1,Percent Effect,"30.3 µM, […]",95.48%
CCCN(CC)C(=O)c1cc(Cn2c(C)nc3ccccc32)[nH]n1,Percent Effect,"30.3 µM, […]",56.73%
COc1ccc(OC)c(Nc2nc3c(C)nn(C)c3c(=O)n2C)c1,Percent Effect,"30.3 µM, […]",46.31%
FC(F)(F)COc1cccc(-c2nc3c([nH]2)CCNC3)c1,Percent Effect,"30.3 µM, […]",27.16%
CCCc1cc(CNC2CCN(c3nc4ccccc4s3)CC2)on1,Percent Effect,"30.3 µM, […]",35.92%
Cc1ccc(C(=O)N2Cc3c(CN(C)C)nn(C)c3C2)cc1C.O=C(O)C(F)(F)F,Percent Effect,"30.3 µM, […]",35.58%
O=C(O)C(F)(F)F.O=S(=O)(NC1CCC12CCN(CC1CCOCC1)CC2)c1ccccc1 (stereo unspecified),Percent Effect,"30.3 µM, […]",17.74%
Cc1noc([C@H]2C[C@H]3CN(C(=O)C4CCOCC4)CC[C@@H]3O2)n1,Percent Effect,"30.3 µM, […]",60.92%
CSc1nccc(N2CCC3(CCCN(Cc4ccc(F)cc4)C3)C2)n1 (stereo unspecified),Percent Effect,"30.3 µM, […]",14.67%
Cc1cn2c(n1)C(CNCC1=Cc3cc(Cl)ccc3OC1)CCC2 (stereo unspecified),Percent Effect,"30.3 µM, […]",69.51%
Cc1cn2c(n1)C(CNCC1=Cc3ccccc3OC1)CCC2 (stereo unspecified),Percent Effect,"30.3 µM, […]",8.139%
Cc1cn2c(n1)C(CNCc1ccc(C)s1)CCC2 (stereo unspecified),Percent Effect,"30.3 µM, […]",-5.269%
CCc1ocnc1C(=O)N1CCCC(n2nc(C)nc2C)C1 (stereo unspecified),Percent Effect,30 µM,15.71%
NC(=O)c1cn[nH]c1C1CCCN1C(=O)COc1ccccc1 (stereo unspecified),Percent Effect,"30.3 µM, […]",17.94%
CC(NC(=O)CCCc1nc(C(C)(C)C)no1)c1ccccn1 (stereo unspecified),Percent Effect,30 µM,-2.756%
Cc1nc(CN2C(=O)CC[C@@H]3[C@H]2CCN3C2CCOC2)cs1.O=C(O)C(F)(F)F (stereo partly specified),Percent Effect,"30.3 µM, […]",-26.48%
COC(=O)C(NC(=O)C1CCCC1)c1cc(F)ccc1F (stereo unspecified),Percent Effect,30 µM,13.67%
COC(=O)C(NC(=O)COC1CCCC1)c1cc(F)ccc1F (stereo unspecified),Percent Effect,"30 µM, 30.03 µM",54.06%
COC(=O)C(NC(=O)CC(C)C)c1cc(F)ccc1F (stereo unspecified),Percent Effect,30 µM,17.07%
O=C1CC2(CCCCN2C(=O)c2ccsc2)CN1CC1CC1 (stereo unspecified),Percent Effect,"30 µM, 30.03 µM",15.53%
Cc1cnn(CC(=O)Nc2cc(-n3nnnc3C3CC3)ccc2F)c1,Percent Effect,"30.3 µM, […]",1.472%
Cc1nn(C)c2nc(N3CCCCC3c3nccs3)sc12 (stereo unspecified),Percent Effect,"30.3 µM, […]",21.88%
Cc1nn(C)c2nc(N3CCCC3c3nccs3)sc12 (stereo unspecified),Percent Effect,"30.3 µM, […]",4.253%
Cc1nn(C)c2nc(N3CCCCC3c3ccc(F)cc3)sc12 (stereo unspecified),Percent Effect,"30.3 µM, […]",66.72%
CCC(C)NC(=O)c1cc(Br)c2c(c1)OCCO2 (stereo unspecified),Percent Effect,30 µM,30.6%
Cn1nc(COc2cccnc2)c2c1CCN(CC1CC1)C2.O=C(O)C(F)(F)F.O=C(O)C(F)(F)F,Percent Effect,"30.3 µM, […]",98.75%
Cn1nc(COc2cccnc2)c2c1CCN(Cc1ccco1)C2.O=C(O)C(F)(F)F.O=C(O)C(F)(F)F,Percent Effect,"30.3 µM, […]",17.65%
COCCN1CCc2c(c(COc3cccnc3)nn2C)C1.O=C(O)C(F)(F)F.O=C(O)C(F)(F)F,Percent Effect,"30.3 µM, […]",24.9%

# — ChEMBL document CHEMBL3988442, “University of Dundee, Small-Polar-MMV Screening Library” (2021)
